Assay outcomes as filed in PubChem.
Only some compounds are listed: those with a hit (about 0.98% of all), similar ones and a draw of the others.
PfHsp40 yeast: rescue of PfHsp40-mediated yeast toxicity; AID 504582; S. cerevisiae expressing PfHsp40, growth rescue, ATP luminescence; growth rescue, % at 12.5 µM; hit rate 0.68% among 340,000; in the data active = growth rescue above about 28%, passing the limit was not always enough;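 note: yeast W303a lacking pdr1 and pdr3 grown in galactose medium; growth measured after three days at 30 °C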
Mtb bLac sens: beta-lactam sensitization of Mtb H37Rv | M. tuberculosis H37Rv growth with meropenem, percent inhibition | inhibition, % at 25 µM | hit rate 0.27% among 330,000; call rule not given here;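 note: growth measured after seven days incubation then overnight dye step; 0% = bacteria only wells and 100% = bacteria with antibiotic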
Y pestis TopoI: inhibitors of Yersinia pestis topoisomerase I; Y. pestis Topo-I cleavage product accumulation, plate reader; hit rate 0.064% among 360,000; activity, % at 10 µM; in the data active = activity above about 50%, passing the limit was not always enough
Mtb UGM inh: inhibitors of M. tuberculosis UDP-galactopyranose mutase | hit rate 0.06% among 320,000 | inhibition, % at 10 µM | AID 504406 | purified UGM, fluorescence polarization probe displacement | P9WIQ1; in the data active = inhibition above about 10%, passing the limit was not always enough
Rv3671c inh: inhibitors of M. tuberculosis serine protease Rv3671c; P9WHR9; inhibition, % at 5.96 µM; hit rate 0.048% among 320,000; AID 2606; in the data active = inhibition above about 38%;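 note: extracellular domain of Rv3671c used as enzyme; 0% = enzyme with DMSO and 100% = no enzyme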
Target sequence (P9WHR9 whole entry, looked up, the tested form may be a part): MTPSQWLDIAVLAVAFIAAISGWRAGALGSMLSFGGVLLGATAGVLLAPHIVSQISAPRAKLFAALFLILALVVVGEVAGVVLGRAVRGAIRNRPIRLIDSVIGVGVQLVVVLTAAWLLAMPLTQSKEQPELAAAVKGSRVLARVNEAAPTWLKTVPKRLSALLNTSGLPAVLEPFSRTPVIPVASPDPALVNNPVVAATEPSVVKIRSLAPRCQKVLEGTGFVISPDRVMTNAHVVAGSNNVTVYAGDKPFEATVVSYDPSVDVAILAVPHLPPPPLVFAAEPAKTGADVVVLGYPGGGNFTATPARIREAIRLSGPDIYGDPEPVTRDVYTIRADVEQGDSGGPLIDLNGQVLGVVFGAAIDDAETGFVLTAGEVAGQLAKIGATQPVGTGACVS
FadD28 binding: inhibitors of Mycobacterium tuberculosis FadD28 bisubstrate binding. FadD28 bisubstrate probe binding, fluorescence polarization. inhibition, % at 12.5 µM. hit rate 0.22% among 360,000; in the data active = inhibition above about 8.5%, passing the limit was not always enough
* = called active by the depositor; ? = inconclusive; / = not tested or not shown.

SMILES	PfHsp40 yeast	Mtb bLac sens	Y pestis TopoI	Mtb UGM inh	Rv3671c inh	FadD28 binding
Cc1ccc(S(=O)(=O)c2cc3ccccc3oc2=O)cc1	0	3	7	-1	1	-1
CCCC1Nc2ccc(C(=O)O)cc2C2C=CCC12 (configuration not stated)	0	-2	-5	-2	8	30*
CCC(C)C(Nc1ccc(C(=O)OC)cc1[N+](=O)[O-])C(=O)OC (configuration not stated)	-1	-5	3	1	-9	-2
O=C(Nc1ccc(Nc2ccccc2)cc1)C(Cl)Cl	8	64	-23	-1	16	0
O=[N+]([O-])c1ccc2c(c1Nc1ccccc1Cl)=NC1(CCCCC1)N=2	/	-1	-10	2	5	0
CN(CCCC1CCCC1)C(=O)c1cc(COc2ccc(F)c(F)c2)on1	44*	24	46	1	-1	1
CCn1c(=O)c(C(=O)NCCCc2ccccc2)c(O)c2ccccc21	9	1	6	-2	/	-3
O=C(Nc1nnc(SCc2ccc(F)cc2)s1)c1ccccn1	161*	/	-5	/	/	1
Nc1c([N+](=O)[O-])cc2c3c(cccc13)CC2	/	/	/	/	/	-1
O=C(O)c1ccc(N/N=C/c2c(F)cccc2Cl)cc1	106*	21	4	-1	2	1
CC(C)c1ccccc1NC(=O)Nc1nnc([C@@H]2C[C@H](O)[C@@H](CO)O2)s1	/	/	-1	/	/	0
Cc1ccc(C)c(C(=O)CN2C(=O)C(=O)N(C3CCCC3)C2=O)c1	-1	1	0	-2	-9	?
O=C(CN1CCN(c2ncc(C(F)(F)F)cc2Cl)CC1)NCCNc1ncc(C(F)(F)F)cc1Cl	294*	-2	8	1	2	-2
COc1ccc(C(=O)NCCc2c[nH]c3ccccc23)cc1S(=O)(=O)N1CCOCC1	3	-6	-8	1	2	8.4*
CN1CCN(C(=O)C2Cc3c(-c4cccc(F)c4)ccnc3O2)CC1 (configuration not stated)	/	/	6	/	/	-3
Cc1cc2c(cc1C)CSC(c1c(O)ccc3ccccc13)SC2	160*	97	15	-1	-25	-1
Cc1ccccc1OCCn1cc(C(=S)N2CCCC2)c2ccccc21	0	-10	-1	11*	-8	-2
CCOc1ccc(N=Nc2ccc(O)c3ncccc23)cc1	-2	89	-2	1	/	0
CCCCc1ccc(NC(=O)CN(C)CC(=O)Nc2ccccc2Cl)cc1	36*	99	30	0	-10	-3
COc1ccc(CNS(=O)(=O)CCNCc2ccccc2OC)cc1	-1	/	12	/	/	1
COc1cccc(-c2cnc(C(O)c3ccc(F)c(C)c3)[nH]2)c1 (configuration not stated)	/	/	0	/	/	-2
O=Cc1ccc(O)c2ncccc12	628*	/	-2	/	/	-1
Cc1c(Br)c(=O)oc2c(Br)c(O)c(O)cc12	1	-1	-3	3	24	13*
CCN(CC)c1ccc(/C=N/NC(=O)c2cccc(S(=O)(=O)Nc3ccccc3OC)c2)c(O)c1	105*	4	-4	-4	25	4
CCOC1=C2[C@@H](CN(S(=O)(=O)c3ccc(C)cc3)[C@H]2c2ccccc2F)[C@H]2C(=O)N(C3CCCCC3)C(=O)[C@H]2C1	/	/	/	/	/	-2
SMILES	PfHsp40 yeast	Mtb bLac sens	Y pestis TopoI	Mtb UGM inh	Rv3671c inh	FadD28 binding
Cn1cc(C(=O)c2cccc(Cl)c2)cc1/C=N\O	30*	-8	-11	0	-5	-4
Cc1cc2c(cc1C)CSC(c1ccccc1O)SC2	12	42	-16	0	-21	-6
Cc1cc(NCCCCCCCNc2cc(C)nc3cc([N+](=O)[O-])ccc23)c2ccc([N+](=O)[O-])cc2n1	0	/	-2	/	/	-3
Clc1cccc(CNc2ccn3nc(-c4ccccc4Cl)cc3n2)c1	/	/	-4	/	/	-9
O=C(CN1C(=O)NC2(CCCc3ccccc32)C1=O)c1ccc(Br)cc1 (configuration not stated)	1	1	14	-1	-1	17*
CC1=CC(C)(C)N(S(=O)(=O)c2ccc(C)cc2)c2ccc(C)cc21	165*	-2	21	-1	-4	-4
OC(Cn1cncn1)(Cn1cncn1)c1ccc(F)cc1F	179*	1	5	4	-8	1
COc1cccc(NC(=O)COC(=O)C2CC(=O)N(c3ccc(C)cc3)C2)c1 (configuration not stated)	2	2	11	/	-7	0
Cc1ccc(NC(=O)CN2C(=O)N/C(=C/c3cc(C)n(-c4cccc(C(=O)O)c4)c3C)C2=O)cc1	0	/	7	/	/	49*
CCN(Cc1ccccc1)C(=O)CSc1nc(C)cc(C)c1C#N	129*	5	33	0	-3	-1
CCOc1ccc(C(=O)NC(=S)Nc2cccnc2)cc1	-1	4	-9	12*	-5	-4
CC1(C(=O)NS(=O)(=O)C2CC2)CCN(C(=O)c2cc(F)cc(F)c2)C1 (configuration not stated)	/	/	-6	/	/	-2
CC1(C(=O)NC2CCCC2)CCC(=O)N1CCOc1ccccc1 (configuration not stated)	/	/	/	/	/	-2
Cc1ccc(S(=O)(=O)Oc2ccccc2/C=N/O)cc1	-1	-1	4	2	-5	-4
Cc1ccn2c(=O)c(NC(=O)c3ccc4c(c3)OCO4)c(C)nc2c1	/	/	-3	/	/	-1
CC1COC(=C2C(=O)OCC2C)C1 (configuration not stated)	/	/	2	/	/	-3
O=C(NNC(=O)c1cc(Br)ccc1Cl)c1csc(N2CCOCC2)n1	-1	11	-8	2	1	-2
Cc1ccc(NC(=O)CN2C(=O)N/C(=C\c3cccn3-c3cccc(C(=O)O)c3)C2=O)cc1	0	/	7	/	/	?
CC(=O)N(C1=C(Cl)C(=O)c2ccccc2C1=O)C1CCCCC1	147*	27	1	0	-68	0
O=C1CC(N2CCN(c3ccc(F)cc3)CC2)C(=O)N1Cc1cccs1 (configuration not stated)	0	-5	5	0	-5	-3
CCC1=NN(C(=O)c2ccccc2Br)C(O)(c2ccc(Br)cc2)C1 (configuration not stated)	1	-2	?	2	0	?
CCOC(=O)c1cnc(-n2nc(C)cc2C)nc1NC1CCCCC1	92*	85	8	-2	0	-4
COc1ccc(S(=O)(=O)Nc2cccc(-c3ccc(N4CCCCCC4)nn3)c2)c(OC)c1	2	9	13	1	-34	-6
Clc1ccc(C(Cn2ccnc2)OCc2c(Cl)cccc2Cl)c(Cl)c1 (configuration not stated)	103*	97	44	-1	-7	-6
CC(C)(C)n1nc(-c2ccc(F)cc2)c2c(N)ncnc21	454*	-7	2	2	-4	-1
CC(=NNC(=S)N1CCCCC1)c1ccccn1	/	/	4	/	/	-2
